The record followed here is PubChem BioAssay AID2546 (National Center for Advancing Translational Sciences (NCATS), 2010).

Out of some 310,000 compounds screened, about 11,000 (3.5%) were called active. About 8% were inconclusive and are not listed. This is one part of a sample in which actives are shown more often than they occur. A number with no mark means an inactive call. Calls follow the shape of the dose curve; as a rule, active = well fitted inhibition curve with a large enough effect; inconclusive = small, poorly fitted or top-dose-only effect, or effect the other way; inactive = flat fitted curve, though single readings scatter.
% is scaled to controls: 0 for no effect and ±100 for the full control effect; potency is read from the fitted curve at half-maximal effect.

The nature of this assay: VP16 counterscreen qHTS for inhibitors of ROR gamma transcriptional activity.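 Also: Gal4-VP16 expression switched on by copper sulfate through the metallothionein promoter; nearly all actives have a fitted effect of over 50% in size.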 Conditions: Drosophila S2 Gal4-VP16 UAS-luciferase, luminescence, 20 h; series mostly up to 53.6 µM; activity, negative = inhibition: at the top concentration.
Regarding `CCSc1ncc(Cl)c(C(=O)Nc2cc(C)ccc2C)n1`, the “activity, negative = inhibition” value was 0.583%.
Take `Cc1nc2sccn2c(=O)c1S(=O)(=O)NCCc1ccccc1`: the “activity, negative = inhibition” value is 0.199%.
Regarding `COc1cc(NC(=S)NCc2ccc(S(N)(=O)=O)cc2)cc(OC)c1`, the “activity, negative = inhibition” value was 10.1%.
As for `Cc1ccccc1CCNC(=O)C1CCC(=O)N(Cc2ccc(Cl)cc2)C1` (configuration not stated), the “activity, negative = inhibition” value was -3.56%.
Still for that read-out and setting: then `COc1ccc2cc(C(=O)NCC3CCCO3)[nH]c2c1` (configuration not stated), with 5.86%.
As for `CC(C)(C)Nc1nc(-c2ccccn2)nc2ccccc12`, the Potency was 3.98 µM (active).
`COc1cccc(N2C(=O)CN(Cc3ccccc3)C2=S)c1`: the “activity, negative = inhibition” value is -3.18%.
Consider `CN(C)S(=O)(=O)c1cccc(C(=O)OCC(=O)N2CCCC2=O)c1`, for which the “activity, negative = inhibition” value was -3.49%.
`COc1cccc(N(C(=O)c2snc(C(N)=O)c2N)C(C(=O)NCC2CCCO2)c2c[nH]c3ccccc23)c1` (configuration not stated): the “activity, negative = inhibition” value was -4.67%.
As to `CCOC(=O)C(C)n1cnc2c(nnn2-c2cccc(OC)c2)c1=O` (configuration not stated), the “activity, negative = inhibition” value was 25.9%.
In the case of `CCc1ccc(NC(=O)CN2CCC(C(=O)c3ccc(OC)cc3)CC2)cc1`, the “activity, negative = inhibition” value is 0.735%.
For the compound `COCCNC(=O)c1ccc(Cn2c(SCC(=O)NCC3CCCO3)nc3ccc(Br)cc3c2=O)cc1` (configuration not stated), the “activity, negative = inhibition” value was -8.04%.
With `CC(=O)Nc1ccc(S(=O)(=O)NNC(=O)CCc2ccccc2)cc1`, the “activity, negative = inhibition” value was 2.51%.
On to `CC1CC(C)CN(CCOc2cccc3ccccc23)C1` (configuration not stated), for which the “activity, negative = inhibition” value was 0.773%.
Turning to `CCOC(=O)N1CCN(C(=O)COc2ccc(Cl)cc2C)CC1`, the “activity, negative = inhibition” value is 13.7%.
Take `CCOC(=O)c1csc(CCNC(=O)c2oc3c(Cl)cc(C)cc3c2C)n1`: the “activity, negative = inhibition” value was -0.695%.
For `CS(=O)(=O)Nc1cccc(C2=NN(C(=O)c3cccc(F)c3)C(c3cccs3)C2)c1` (configuration not stated), the “activity, negative = inhibition” value is 8.13%.
On to `CCOC(=O)c1cc2c(nc1NC(=S)Nc1ccccc1)CC(C)(CC)OC2` (configuration not stated), for which the Potency was 7.94 µM (active).
In the case of `COc1ccc2c(CC(=O)N3CCc4cc(OC)c(OC)cc4C3)coc2c1`, the “activity, negative = inhibition” value is 11%.
Take `O=C(N/N=C/c1ccc(OCc2ccccc2)cc1)c1ccc(O)cc1`: the Potency is 11.2 µM (active).
In the case of `O=C(/C=C/c1ccco1)NC(=S)N1CCCCC1`, the Potency was 22.4 µM (active).
As to `C/C(=N\Nc1nc(Nc2ccccc2)nc(N2CCOCC2)n1)c1cccs1`, the “activity, negative = inhibition” value was -25%.
In the case of `Cc1nc(=O)c(-c2ccccc2)c(C)n1-c1ccc(Br)cc1`, the “activity, negative = inhibition” value was -1.26%.
Regarding `O=C(c1ccco1)N(Cc1nc2ccccc2c(=O)[nH]1)C1CCCC1`, the Potency is 8.91 µM (active).
Turning to `CC(Oc1ccccc1[N+](=O)[O-])C(=O)N/N=C/c1ccoc1` (configuration not stated), the “activity, negative = inhibition” value was -9.18%.
On to `c1csc(-c2nc(-c3ccncc3)no2)c1`, for which the “activity, negative = inhibition” value was -4.55%.
On to `CC(C)c1ccc(NC(=O)NC2CCCCC2)cc1`, for which the “activity, negative = inhibition” value was 12.2%.
As for `COc1ccc(-c2csc(Nc3ccc(O)cc3)n2)cc1`, the Potency was 12.6 µM (active).
`C[C@H](NC(=O)OC(C)(C)C)c1nnc(SCC(N)=O)o1`: the “activity, negative = inhibition” value was 8.92%.
Turning to `Cc1cccc(N2CCN(C(=O)CN(C)S(=O)(=O)c3ccc4c(c3)CCC(=O)N4)CC2)c1C`, the “activity, negative = inhibition” value was -6.16%.
With `O=C(N/N=C/c1cc(Cl)cc([N+](=O)[O-])c1O)C(O)(c1ccccc1)c1ccccc1`, the Potency was 0.891 µM (active).
For the compound `CC1CCCCC1NC(=O)c1cn(C)c2ccc(S(=O)(=O)N3CCOCC3)cc2c1=O` (configuration not stated), the “activity, negative = inhibition” value is 20.7%.
Turning to `Cc1ccc(-c2nn(-c3ccccc3)cc2/C=N/NC(=O)c2ccc3c(c2)OCO3)cc1`, the “activity, negative = inhibition” value was -6.45%.
For the compound `O=C(N/N=C/c1ccccc1O)/C(=C/c1ccccc1)CCO`, the Potency is 1.12 µM (active).
On to `Cn1nccc1/C=N\NC(=O)c1ccc(Cl)cc1`, for which the “activity, negative = inhibition” value is -8.81%.
Regarding `Cc1ccc(C(=O)Nc2nnc(-c3cccs3)s2)cc1C`, the “activity, negative = inhibition” value is 19.6%.
With `Cc1nn(C(C)(C)C)c(OC(=O)CC(C)C)c1S(=O)(=O)c1ccccc1`, the “activity, negative = inhibition” value is 5.08%.
As for `Oc1ccc(-c2cccc(-c3ccc(O)cc3)c2)cc1`, the “activity, negative = inhibition” value was 0.535%.
On to `CCOc1ccc(CCNC(=O)CCc2nnc3ccc(N4CCCC4)nn23)cc1OCC`, for which the “activity, negative = inhibition” value is -1.18%.
Take `CCOc1ccc(NC(=O)[C@H](C)NC(=O)C2CC(=O)N(c3ccc(OC)cc3)C2)cc1` (some centres not stated): the “activity, negative = inhibition” value was -0.627%.
On to `CCC(=O)N1CCN(c2ccccc2NC(=O)COc2cccc(C)c2C)CC1`, for which the “activity, negative = inhibition” value was 4.11%.
As to `CCc1cccc(CC)c1NC(=S)NCc1ccc2[nH]c(C)cc2c1`, the Potency was 11.2 µM (active).
In the case of `Oc1ccccc1C=NC1CCCCC1N=Cc1ccccc1O` (configuration not stated), the “activity, negative = inhibition” value was 5.08%.
Turning to `CS(=O)(=O)N(CC(=O)N1CCOCC1)c1cccc(Cl)c1Cl`, the “activity, negative = inhibition” value was 0.519%.
For the compound `Cc1ccc(/C=N/NC(=S)NC2CCCCC2)o1`, the Potency is 2 µM (active).
On to `CC1CCN(c2ccc(C(=O)Nc3nnc(C4CC4)s3)cc2[N+](=O)[O-])CC1`, for which the Potency is 17.8 µM (active).
`COc1ccc(CCNC(=O)NS(=O)(=O)c2ccc(C)cc2)cc1OC`: the “activity, negative = inhibition” value is 3.35%.
Same read-out and setting: then `O=C(NNC(=S)Nc1ccccc1)c1cccc(S(=O)(=O)N2CCOCC2)c1`, with 2.35%.
For `Cc1cc(O)cc(O)c1C(=O)Cc1cnn(-c2ccccc2)c1`, the Potency is 0.355 µM (active).
`O=c1c2ccccc2nc2n1C(CSCc1cccc(C(F)(F)F)c1)CS2` (configuration not stated): the Potency was 7.94 µM (active).
As to `Oc1ccc(/C=N/NC2=NCCCCC2)c(O)c1`, the “activity, negative = inhibition” value was -17.7%.
For the compound `Cc1nn(Cc2ccccc2)c(Cl)c1C(=O)OC1CCOC1=O` (configuration not stated), the “activity, negative = inhibition” value was -5.18%.
`CCc1nnc(NS(=O)(=O)c2ccc(N=Cc3c(C)[nH]n(-c4ccc(C)cc4)c3=O)cc2)s1`: the “activity, negative = inhibition” value was 0.41%.
For `CC(=O)N(CCCN(C)C)c1nc2ccc(C)cc2s1`, the “activity, negative = inhibition” value was -1.15%.
For the compound `CC(=O)[C@@]12O[C@@H]1C[C@H]1[C@@H]3CC[C@H]4C[C@@H](O)CC[C@]4(C)[C@H]3CC[C@@]12C`, the “activity, negative = inhibition” value was -3.05%.
Regarding `COc1ccc(C(=O)Nc2cccnc2)cc1C(=O)Nc1cccnc1`, the “activity, negative = inhibition” value is -9.29%.
Consider `CCCOc1ccc(C2=CSC3=NCCN23)cc1Cl`, for which the “activity, negative = inhibition” value was -2.84%.
Take `O=C(Cn1ncc2c3ccccc3n(Cc3ccccc3)c2c1=O)NCCCN1CCOCC1`: the “activity, negative = inhibition” value is -6.6%.
The same measure, in the same setting: then `CN(C)S(=O)(=O)c1cccc(NC(=S)NCc2ccc3c(c2)OCO3)c1`, with 0.712%.
Regarding `O=c1c2ccccc2nc2n1C1(CCCCC1)Cc1ccccc1-2`, the “activity, negative = inhibition” value was 6.09%.
`Cc1ccc(O)c(NC(=O)c2cc(-c3ccco3)on2)c1`: the “activity, negative = inhibition” value was 5.28%.
In the case of `O=S(=O)(NCc1ccco1)c1cnc(Cl)c(Cl)c1`, the “activity, negative = inhibition” value was -1.39%.
With `COc1ccc(NC(=O)Cn2ncn3c(cc4ccccc43)c2=O)c(OC)c1OC`, the “activity, negative = inhibition” value was 0.993%.
For `Cc1c(CC(=O)NCC(=O)NCC(=O)O)c(=O)oc2cc3oc4c(c3cc12)CCCC4`, the “activity, negative = inhibition” value was -3.98%.
On to `CCOC(=O)c1c(C)nc(-c2ccccc2)nc1NC(=O)C(C)C`, for which the “activity, negative = inhibition” value is 17%.
Consider `COc1ccc2nc(C)cc(Nc3cccc(C(=O)O)c3)c2c1`, for which the “activity, negative = inhibition” value was -0.583%.
On to `CC(C)OCCCNc1ncnc2c1[nH]c1ccc(F)cc12`, for which the Potency was 2.82 µM (active).
On to `CC1(C)C(c2cccs2)=[N+]([O-])C2(CCCCC2=O)N1O` (configuration not stated), for which the “activity, negative = inhibition” value is 0%.
In the case of `C=CCn1c(=S)[nH]c2scc(-c3ccco3)c2c1=O`, the Potency is 7.94 µM (active).
Turning to `CCCc1nnc(SCC(=O)Nc2ccc(C(=O)OCC)cc2)o1`, the “activity, negative = inhibition” value is -11.9%.
Consider `COc1cccc(N(CC(=O)NCCSc2ccccn2)S(C)(=O)=O)c1`, for which the “activity, negative = inhibition” value is 3.01%.
On to `Cc1cccn2c(=O)c(/C=C(\C#N)C(N)=O)c(N3CCCCCC3)nc12`, for which the “activity, negative = inhibition” value is 10.7%.
